Source: PubChem
An excerpt weighted towards active compounds, which were near 7.3% of everything screened.
FMDV inh = foot and mouth disease virus antiviral activity; FMDV antiviral cell-based qHTS; Potency, µM (series often up to 57.9 µM), inactives show at the highest dose activity change, negative = inhibition, actives largely listed as inhibitors; 410,000 compounds, 1.2% hits; calls by dose curve; tested in HEK293T cells; note: read-out not given here; potency is the fitted concentration of half-maximal effect; nearly all actives have a fitted effect of over 45% in size
VACV Venus inh = inhibitors of vaccinia virus (Venus reporter). 330,000 compounds, 0.46% hits. Potency, µM (series often up to 36.5 µM), inactives show top-dose activity change, negative = inhibition, most hits filed as inhibitors. Vaccinia virus Venus reporter expression, fluorescence; calls by dose curve; tested in A549 cells; note: potency is the fitted concentration of half-maximal effect; nearly all actives have a fitted effect of over 30% in size
HCMV antiviral = inhibitors of human cytomegalovirus; 410,000 compounds, 4.5% hits; activity change, negative = inhibition, % at 57.5 µM; HFF cells, HCMV-luciferase reporter, 72 h; active compounds read low; in the data active = activity change below about -60%; inconclusive = no clear call, values can overlap the other calls; inactive = above about -39%
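Compounds were evaluated in HFFs infected with an HCMV luciferase reporter virus (MOI 1 PFU/cell). Luciferase in lysates collected 72 h post infection served as the replication measure.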
VACV mCherry inh = vaccinia inhibition (mCherry reporter); 310,000 compounds, 0.63% hits; Vaccinia virus mCherry reporter infection, fluorescence; Potency, µM (top dose mostly 36.5 µM), without a hit: at the top dose activity change, negative = inhibition, actives largely listed as inhibitors; calls by dose curve; tested in A549 cells; note: potency is the fitted concentration of half-maximal effect; nearly all actives have a fitted effect of over 35% in size
HCV inh = inhibitors of hepatitis C virus infection | 340,000 compounds, 3.4% hits | Huh7.5.1 HCVcc-Cre infection, luciferase reporter, 44 h | Potency, µM (top dose mostly 41.8 µM), for inactives: at the top dose activity change, negative = inhibition, actives largely listed as inhibitors; active = well fitted inhibition curve with a large enough effect; inconclusive = small, poorly fitted or top-dose-only effect, or another doubt; inactive = no such curve, though single readings can be large or run the other way; note: potency is the fitted concentration of half-maximal effect
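Infectious HCVcc-Cre (~0.5 moi) was added to cells just after compound, with cells seeded 4 h earlier at 1,000 per well. Luciferase activity after 44 h culture reported infection; substrate was incubated 15 min at room temperature before reading.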
Starred values were filed as active, the others as inactive; i = inactive; ? = inconclusive; nt = no result shown; ! = a repeat was not active. % is set by controls: 0 for no effect and ±100 for the full control effect.

SMILES | FMDV inh | VACV Venus inh | HCMV antiviral | VACV mCherry inh | HCV inh
O=[N+]([O-])c1ccc(Nc2nc(NCCN3CCOCC3)nc(Nc3ccc(Cl)cc3)n2)cc1 | nt | -29.2% | nt | -25.1% | nt
Cc1ccc(Sc2ccc(NC(=O)CCl)cc2)c(C)c1 | 31.6µM* | nt | 17.8 | nt | ?
CNC[C@@H]1OCc2ccccc2-c2c(n(C)c3ccccc23)C(=O)N([C@@H](C)CO)C[C@@H]1C | nt | nt | -11.1 | nt | nt
O=C(NCc1ccccc1Cl)[C@@H]1CCCN1S(=O)(=O)c1ccc(Cl)cc1 | 0.0% | -16.1% | 38.0 | -14.1% | 1.5%
Cc1ccc(S(=O)(=O)N2CCOCC2)cc1C(=O)Nc1nc(-c2cccnc2)cs1 | nt | -4.2% | -15.6 | -27.3% | -15.2%
CC(C)Sc1nc2ccc(Br)cc2[nH]1 | 29.2% | -3.1% | -102.3* | -1.5% | 6.1%
Cc1ccc(/C=N/NC(=O)c2ccc(-n3cnnn3)cc2)cc1 | -24.5% | -0.3% | 0.0 | -10.8% | ?
COc1cc2[nH]c(=O)n(CCCCCC(=O)N3CCN(c4cccc(C(F)(F)F)c4)CC3)c(=O)c2cc1OC | 22.4µM* | ? | -70.1* | ? | nt
CC(NS(=O)(=O)c1ccccc1)C(=O)NCc1ccco1 (centres undefined) | nt | 2.8% | 10.5 | -16.0% | -0.8%
CCC1(c2ccc(OC)cc2)NC(=O)N(CC(=O)NC2CCCCC2C)C1=O (centres undefined) | -14.4% | nt | 16.9 | nt | -14.9%
CCOC(=O)CSc1nc2cc(OCC)ccc2cc1C#N | 58.2% | nt | 38.3 | nt | -27.4%
O=C1C(=O)N(c2ccccc2)C(c2ccccc2[N+](=O)[O-])/C1=C(\O)c1ccccc1 (centres undefined) | 18.6% | -13.8% | 100.7 | -11.1% | 13.5%
COC(=O)[C@@]12CCCCN1[C@H](c1ccc(-c3ccc(F)cc3)cc1)[C@@H]1C(=O)N(C)C(=O)[C@@H]12 | -20.8% | -29.1% | 0.0 | -12.4% | -18.9%
CCN(CC)S(=O)(=O)c1ccc(N2CCOCC2)c(NC(=O)C(=O)c2c(-c3ccccc3)cc3ccccn23)c1 | 15.3% | nt | -26.6 | nt | 14.1µM*
COc1ccc(C2CC(c3cccc(C(F)(F)F)c3)=NN2c2ccc(S(N)(=O)=O)cc2)cc1 (centres undefined) | 0.0% | ? | -101.0* | ? | ?
CN(C)/N=C/c1ccc(P(c2ccc(/C=N/N(C)C)o2)c2ccc(/C=N/N(C)C)o2)o1 | 16.6% | -6.2% | -61.9* | -24.1% | ?
COc1ccccc1C(=O)N1CCCCC1CCN1CCOCC1 (centres undefined) | -12.0% | -9.3% | -38.2 | -11.4% | nt
Nc1nc(Nc2ccccc2)nc2c1ncn2[C@@H]1O[C@H](CO)[C@@H](O)[C@H]1O | -17.2% | -2.7% | -37.1 | -11.9% | 2µM*
CSc1ncnc2c1ncn2CCCN1CCN(Cc2c(C)cc(C)cc2C)CC1 | -26.4% | ? | 29.9 | ? | nt
Cc1ccc(S(=O)(=O)Nc2c(C)n(C)n(-c3ccccc3)c2=O)cc1 | -5.5% | -6.4% | -97.8*! | 4.5% | 26.8%
CCOc1ccc(Nc2nc3c(S(=O)(=O)c4ccc(CC)cc4)nnn3c3ccc(Cl)cc23)cc1 | 14.0% | ? | 3.1 | -27.3% | nt
Cc1ccc(C2C3=C(CC(C)(C)CC3=O)N=C3c4ccccc4C(=O)C32)cc1 (centres undefined) | ? | -27.2% | -67.9* | ? | ?
O=[N+]([O-])c1ccc(CSc2ccc(S(=O)(=O)N3CCCCCC3)cn2)cc1 | ? | 4.0% | -14.3 | -29.0% | ?
CN=c1scc(-c2ccco2)n1/N=C/c1ccc(O)c(O)c1 | 14.1µM* | -25.6% | 68.3 | -25.2% | 2.51µM*
O=C(c1ccc(S(=O)(=O)c2ccccc2Cl)c([N+](=O)[O-])c1)N1CCN(Cc2ccccc2)CC1 | 11.2µM* | -16.2% | -84.9* | -6.1% | ?
SMILES | FMDV inh | VACV Venus inh | HCMV antiviral | VACV mCherry inh | HCV inh
CC(=O)Nc1ccc(NC(=O)c2sc3nc4n(c(=O)c3c2C)CCCCC4)cc1 | -13.4% | nt | -82.4* | nt | ?
COCCNc1ncnc2ccc(-c3cccc(OC)c3)cc12 | -2.6% | nt | nt | nt | nt
CC(Sc1nnc(C(C)Oc2ccc(F)cc2)o1)C(=O)NCc1ccc2c(c1)OCO2 (centres undefined) | -28.1% | -12.4% | -5.4 | -5.2% | nt
COc1ccc(-c2coc3cc4oc(=O)cc(C)c4cc23)cc1F | 4.1% | nt | -62.8* | nt | ?
O=C(COc1ccc(S(=O)(=O)N2CCOCC2)cc1)NCCCn1ccnc1 | -16.6% | -3.8% | ? | -16.8% | 9.9%
NNC(=O)COc1ccc2oc3c(c2c1)CCCC3 | 18.2% | -10.0% | 22.7 | 2.2% | 7.7%
COc1cccc(/C=N/NC(=O)c2c(C)nc3ccc(Br)cn23)c1O | -22.4% | nt | nt | nt | 4.47µM*
COc1ccc(N2CCN(C(=O)CSc3ccc([N+](=O)[O-])cc3)CC2)cc1 | ? | -23.3% | -65.0* | -21.4% | ?
